According to PubChem BioAssay (NCI):
The panel holds about 83,000 compounds, 20% with a hit somewhere; the sample as a whole holds those more often.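 Activity criterion: percent growth below 10, measured after cells in 96-well plates were exposed to a single compound concentration for 48 hours.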 Active and inactive are the calls of the source.

Columns and labels:
Assay in all cases: NCI-60 one-dose screen, 48 h (100 = growth as untreated, 0 = no growth, -100 = all killed)
[1] = system: NCI-H522 lung; details: 10 µM unless noted
[2] = system: A549/ATCC NSCLC; details: 10 µM unless noted
[3] = system: COLO 205 colon; details: 10 µM
[4] = system: M14 melanoma; details: 10 µM unless noted
[5] = system: SK-MEL-2 melanoma; details: 10 µM unless noted
[6] = system: EKVX NSCLC; details: 10 µM unless noted
[7] = system: TK-10 renal; details: 10 µM unless noted
[8] = system: ACHN renal; details: 10 µM unless noted
[9] = system: CCRF-CEM leukemia; details: 10 µM unless noted
[10] = system: SR leukemia; details: 10 µM
[11] = system: RPMI-8226 leukemia; details: 10 µM unless noted
[12] = system: OVCAR-5 ovarian; details: 10 µM unless noted
[13] = system: OVCAR-4 ovarian; details: 10 µM unless noted
[14] = system: SK-OV-3 ovarian; details: 10 µM unless noted
[15] = system: IGROV1 ovarian; details: 10 µM
[16] = system: HS 578T breast; details: 10 µM unless noted
[17] = system: NCI/ADR-RES ovarian; details: 10 µM unless noted
[18] = system: HCT-116 colon; details: 10 µM unless noted

Measured: growth

CO[C@@H]1[C@H](OC(=O)NC(=O)CCl)CC[C@]2(CO2)[C@H]1[C@@]1(C)O[C@@H]1CC=C(C)C
active: [15] -10.6%
inactive: [1] 10.3% | [2] 59.1% | [3] 57.4% | [4] 62% | [5] 82.3% | [6] 91.7% | [7] 92.6% | [8] 60.7% | [9] 31.8% | [10] 21.5% | [11] 45.4% | [12] 72.3% | [13] 47.8% | [14] 93.7% | [16] 61.2% | [17] 75.9% | [18] 43.8%

Cc1ccc(N)cc1[As]=[As]c1cc(N)ccc1C (configuration not stated)
inactive: [2] 69.8% | [14] 75.3% | [17] 53.8%
active: [1] -88.2% | [3] -69.3% | [4] -72.2% | [8] -91.6% | [9] -38% | [10] -43.7% | [11] -40.2% | [12] -90.6% | [13] -83.1% | [15] -90.8% | [18] -79.4%

COc1ccc(C2SCC(=O)Nc3c2c(C)nn3-c2nc3ccc(C)cc3s2)cc1O (configuration not stated)
active: [1] 1.68% | [5] -1.24% | [10] 9.81%
inactive: [2] 29.3% | [7] 71.6% | [8] 44.2% | [9] 27.6% | [11] 38.8% | [12] 67.2% | [13] 72.7% | [14] 44.2% | [15] 52.7% | [16] 42.2% | [17] 17.3% | [18] 34.1%

CC[C@H](C)[C@H](NC(=O)Nc1ccccc1)C(=O)N(C)[C@H](C[C@@H](OC(C)=O)c1nc(C(=O)N[C@@H](Cc2ccccc2)C[C@H](C)C(=O)OC)cs1)C(C)C
active: [1] -44.6% | [3] -51.8% | [4] -7.55% | [5] -15% | [9] 9.52% | [11] 8.45% | [16] 5.14% | [18] 6.85%
inactive: [2] 23.5% | [6] 33.2% | [8] 25.1% | [10] 11.2% | [12] 28.9% | [13] 31.5% | [14] 25.4% | [15] 22.2% | [17] 59.1%

CCC[CH2][Sn]([CH2]CCC)([CH2]CCC)[O]C(=O)CC
active: [1] -81.2% | [2] -78.8% | [3] -86.7% | [5] -83.2% | [6] -43.9% | [7] -97.1% | [8] -96.7% | [10] 7.87% | [11] -31% | [12] -91.2% | [13] -99.4% | [14] -99.5% | [15] -80.2% | [16] -38.4% | [17] -87% | [18] -88.6%

O=[As]c1ccc(C(=O)c2ccc(Oc3ccccc3)cc2)cc1 (configuration not stated)
active: [1] -95.4% | [2] -94.8% | [4] -94.1% | [5] -95.2% | [6] -80.8% | [9] -33.1% | [11] -49.2% | [12] -95.4% | [13] -91.2% | [17] -52.4%
inactive: [16] 59.7%

COC(C)(C)CCC[C@H](C)C/C=C/C(C)=C/C(=O)OC(C)C
inactive: [1] 69.1% | [2] 98.5% | [3] 107% | [4] 100% | [5] 97.1% | [6] 78.1% | [8] 109% | [9] 78% | [11] 62.9% | [12] 128% | [13] 90% | [14] 92% | [15] 99.7% | [16] 119% | [17] 91.7% | [18] 83.6%

O=CC(Br)C(Br)c1ccccc1 (configuration not stated)
inactive: [1] 98% | [2] 97.6% | [3] 123% | [4] 91.8% | [5] 112% | [8] 86.2% | [11] 89% | [12] 98% | [13] 104% | [14] 109% | [15] 74.8% | [16] 97.2% | [17] 100%
active: [9] -1.8% | [18] 2.83%

Cc1cc(C)nc(C)c1.[Cl][Hg][Cl]
inactive: [2] 97.2% | [3] 123% | [4] 97.3% | [5] 98.7% | [7] 108% | [8] 101% | [9] 78.3% | [11] 98.9% | [12] 114% | [13] 103% | [14] 110% | [16] 108% | [17] 102% | [18] 108%
active: [1] 3.42%
